# Screens (PubChem BioAssay)
# This excerpt belongs to a sample that is enriched for hits.
# GALK inh: galactokinase (human) inhibition. Purified GALK, Kinase-Glo residual ATP luminescence. Potency, µM (titrated, usually from 57.5 µM), without a hit: at the top dose activity change, negative = inhibition, usual class: inhibitors. P51570. 0.007% of 270,000 active. AID 1868; further: on the % scale 0 is the no-effect control and ±100 the full control effect
# Target sequence (P51570 whole entry, looked up): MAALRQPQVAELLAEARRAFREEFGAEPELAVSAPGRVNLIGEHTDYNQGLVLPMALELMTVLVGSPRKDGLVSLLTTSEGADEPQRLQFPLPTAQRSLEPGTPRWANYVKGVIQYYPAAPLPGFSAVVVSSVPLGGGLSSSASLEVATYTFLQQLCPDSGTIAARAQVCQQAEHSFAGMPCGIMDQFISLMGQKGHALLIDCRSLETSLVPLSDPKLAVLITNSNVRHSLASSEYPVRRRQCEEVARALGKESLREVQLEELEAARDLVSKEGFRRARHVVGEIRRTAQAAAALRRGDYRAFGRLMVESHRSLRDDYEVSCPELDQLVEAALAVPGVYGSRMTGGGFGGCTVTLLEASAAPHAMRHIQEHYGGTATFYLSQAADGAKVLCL
#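 Galactose (100 uM) and ATP (35 uM) were turned over by 5 nM GALK for 1 h at RT. Kinase-Glo Plus then converted the remaining ATP into a luminescent signal.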
# USP2a block: USP2a (human) protease inhibition; O75604; USP2 core, Ub-CHOP2 coupled fluorogenic reporter, 485/531; Potency, µM (titrated, usually from 38.3 µM), inactives show at the top dose activity change, negative = inhibition, actives largely listed as inhibitors; 0.01% of 330,000 active; AID 463254;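 further: plate controls were DMSO wells for no effect and full inhibition by NEM control for full effect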
#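 USP2 core (10nM final) preincubated 30min RT with compound in 20mM Tris-HCl pH 8.0, 2mM CaCl2, 2mM beta-mercaptoethanol, 0.05% CHAPS; 25nM Ub-CHOP2 plus 25nM reporter substrate added, fluorescence (Ex485/Em531) read after 60min.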
# Eya2 phos inh: blocks the phosphatase activity of human Eya2; O00167; recombinant Eya2, OMFP fluorescence dephosphorylation (OMFP is methylfluorescein phosphate); Potency, µM (highest dose often 76.9 µM), without a hit: at the highest dose activity, negative = inhibition, hits mostly inhibitors; 0.006% of 330,000 active; further: on the % scale 0 is the no-effect control and ±100 the full control effect
#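 Eya2 protein (added as 0.2 uM solution) was preincubated with compound for 10 min at ambient temperature in 50 mM HEPES pH 7.5, 50 mM NaCl, 5 uM MgCl2, 0.05% BSA, 1 mM DTT. OMFP (added at 50 uM) then reacted 10 min; fluorescence read at 485/525 nm.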
# ClpP mod: qHTS Assay for Activators of ClpP; ATP-dependent Clp protease proteolytic subunit (Bacillus subtilis (strain 168)), P80244; purified B. subtilis ClpP, FRET peptide cleavage, 20 min; Potency, µM (titrated, usually from 57.5 µM), for inactives: top-dose activity change, negative = active; 1.9% of 340,000 active; AID 651965, 2013; active means well fitted falling curve with a large enough effect; inconclusive means small, poorly fitted or top-dose-only effect; inactive means no such curve, though single readings can be large or run the other way; further: the source files actives as falling curves though it sought activators and does not explain the sign; nearly all actives have a fitted effect of over 65% in size
# Target sequence (P80244 whole entry, looked up): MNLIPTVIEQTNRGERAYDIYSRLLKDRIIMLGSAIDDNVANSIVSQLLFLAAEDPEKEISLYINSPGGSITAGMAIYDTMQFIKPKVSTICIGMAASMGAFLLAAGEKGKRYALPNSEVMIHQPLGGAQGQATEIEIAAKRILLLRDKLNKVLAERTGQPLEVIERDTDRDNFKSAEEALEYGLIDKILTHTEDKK
#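 Buffer: 100 mM Tris/HCl pH8, 100 mM KCl, 0.05% low protease BSA, 2.5% glycerol, 0.01% Tween-20. ClpP 10 microg/mL final; 20 min RT; delta FRET normalized to ADEP and DMSO controls.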
# Numbers without * were called inactive; ? = inconclusive; nt = not tested or not shown; ! = not active in a repeat. Unless noted, the call rests on the fitted dose curve; in most records, active means well fitted inhibition curve with a large enough effect; inconclusive means small, poorly fitted or top-dose-only effect, or effect the other way; inactive means flat fitted curve, though single readings scatter. Potency means the concentration at half of the fitted maximal effect.
SMILES,GALK inh,USP2a block,Eya2 phos inh,ClpP mod
C=CCn1c(NC(=O)c2ccccc2Cl)c(C#N)c2nc3ccccc3nc21,-1%,3%,-18%,?
COc1cccc(CNC(=O)c2ccccc2N)c1,-1%,0%,9%,5.6µM*
CCOc1ccc2nc(NC(=O)C3=NN(c4ccccc4)C(=O)CC3)sc2c1,-3%,0%,15%,1%
O=C1Nc2ccc(S(=O)(=O)NCCCO)c3cccc1c23,-5%,1%,3%,5%
Cc1ccc(CN(Cc2cc3cc4c(cc3[nH]c2=O)OCCO4)Cc2nnnn2Cc2ccco2)cc1,-1%,-21%,-8%,32µM*
COc1ccc2oc(C(=O)OCC(=O)N3CCN(C(C)=O)CC3)c(C)c2c1,nt,1%,-25%,25µM*
O=C(Cn1c(=O)n(CC2CCCO2)c(=O)c2ccccc21)Nc1cccc(Cl)c1 (stereo not given),nt,nt,nt,-11%
COc1cc2c(cc1OC)/C(=C/C(=O)OCc1ccccc1)OC2,nt,nt,nt,-3%
O=C(Nc1cc([N+](=O)[O-])c2[nH]c(=O)c3ccccc3c2c1)C(F)(F)F,nt,nt,nt,32µM*
CCOC(=O)Cc1c(C)nc2c(-c3ccc(Cl)cc3)c(C)[nH]n2c1=O,-3%,-3%,2%,14µM*
COc1cc2c(cc1NC(=O)COC(=O)[C@@H](NC(=O)c1ccccc1F)C(C)C)oc1ccccc12,-1%,-1%,-4%,5.6µM*
Cc1c(C)n(Cc2ccccc2)c2ccc(C(=O)NCCN3CCOCC3)cc12,-2%,-1%,-3%,-22%
COc1cc(OC)cc(C(=O)Nc2ccc(C(=O)NCC3CCCO3)cc2)c1 (stereo not given),-5%,1%,0%,0%
CCOc1ccc(NC(=O)c2ccc(-c3ccccc3)s2)cc1,nt,nt,nt,-4%
c1coc(-c2nnc3n2C2(CCCC2)Cc2ccccc2-3)c1,-1%,2%,4%,?
Cc1ccc(-c2nnc(-c3ccc(Br)cc3)o2)o1,1%,3%,6%,32µM*
COC(=O)c1cc2n3ccccc3c(C)c(-c3ccccc3)c-2c1C(=O)OC,1%,1%,10%,32µM*
O=C(C(c1ccccc1)N1CCOCC1)N1CCOCC1 (stereo not given),1%,nt,nt,2%
C=CCSc1nnc(-c2cccc3ccccc23)o1,nt,-1%,-4%,nt
Cc1cc(C(F)(F)F)nc(CCNCc2c(C(=O)N3CCCC3)nc3ccccn23)n1,4%,3%,-2%,nt
COc1ccc(-c2nn(-c3ccccc3)cc2/C=N/NC(=O)c2ccc(Br)o2)cc1,-3%,0%,12%,32µM*
Cc1cc(=O)n2[nH]c(-c3ccc(F)cc3)cc2n1,1%,-1%,8%,16µM*
Cc1ccc(N2C=Nc3ccc(C)c4nc(C)cc2c34)cc1,1%,-4%,-4%,22µM*
Cc1ccc(C)c(N2CCN(CCCNC(=O)Cn3c(-c4cccs4)cc4ccccc43)CC2)c1,nt,nt,nt,28µM*
CC1(C)CC2CC(C)(CN2C(=O)COC(=O)c2cc(Cl)cc(Cl)c2N)C1 (stereo not given),3%,2%,-2%,32µM*
SMILES,GALK inh,USP2a block,Eya2 phos inh,ClpP mod
COc1ccc(/C=C(\C#N)C(=O)Nc2cc(C)c(Cl)cc2OC)cc1O,0%,-3%,3%,1%
Cc1cc(N2CCN(C)CC2)nc2ccc(NC(=O)CCC(=O)NCc3ccco3)cc12,3%,3%,24%,22µM*
CC1(C)CC(=O)c2cc(-c3nc(-c4ccc(Cl)cc4)cs3)c(=O)n(-c3ccc(F)cc3)c2C1,nt,nt,nt,40µM*
CC1=[N+](CC(=O)NC(C)(C)C)CCc2ccccc21,3%,3%,-2%,-1%
CN1CCN(S(=O)(=O)c2ccc3c(c2)NC(=O)CS3)CC1,1%,1%,2%,-2%
COc1ccccc1-c1nnc(SC2CCc3ccccc3NC2=O)s1 (stereo not given),-4%,1%,-9%,22µM*
CCn1cc2nc(SCc3cccc(C)c3)n(CCc3ccccc3)c(=O)c2n1,nt,nt,nt,-3%
COc1ccc(-c2sc3ccc(OC)cc3c2-c2ccc(OCCN3CCOCC3)cc2)cc1,nt,0%,2%,16µM*
Cc1ccc(-c2nc(SCC(=O)NCC3CCCO3)c(-c3ccc(C)cc3)[nH]2)cc1 (stereo not given),nt,3%,1%,25µM*
Cc1ccc(NC(=O)c2cc3c(-c4ccccc4)nn(-c4ccccc4)c3s2)cc1,nt,nt,nt,18µM*
O=C(CCc1ccccc1)NCCCNC(=O)CCc1ccccc1,nt,-1%,-5%,2%
Clc1ccc2c(SCC3CO3)c3ccccc3nc2c1 (stereo not given),nt,nt,nt,32µM*
COc1cc(/C=C2/C(=O)N(c3ccc(Br)cc3)N=C2C)cc(OC)c1OC,-7%,2%,18%,-2%
O=C(COC(=O)c1cnccn1)Nc1ncc(C(F)(F)F)cc1Cl,nt,-2%,?,2%
COc1ccc(-c2nc3cccc(C)n3c2NCc2ccco2)cc1OC,0%,2%,-5%,14µM*
Cc1ccc(S(=O)(=O)c2c(N)n(CCN3CCOCC3)c3nc4ccccc4nc23)cc1C,1%,-1%,25%,28µM*
CCOc1ccc(C(=O)COC(=O)CN2C(=O)NC3(CCCCC3C)C2=O)cc1 (stereo not given),nt,0%,2%,-1%
CCOc1ccccc1CNC(=O)c1cc(-c2ccc(C)c(C)c2)nc2ccccc12,nt,nt,nt,4%
CC1CCN(S(=O)(=O)N2CCC(C(=O)NCc3cccnc3)CC2)CC1,0%,5%,4%,-3%
O=C(Cn1ncn2c(cc3ccccc32)c1=O)NCCC1=CCCCC1,0%,3%,11%,22µM*
COc1ccc(-c2ncncc2-c2ccc(OC)c(OC)c2)c(O)c1,2%,-4%,6%,20µM*
O=C(NNC(=O)c1cc2cc3ccccc3nc2s1)c1cccc(Cl)c1,-2%,-1%,-17%,-10%
C=CCN(c1ccccc1)S(=O)(=O)c1cccc(C(=O)OCC(=O)NCCOC)c1,-1%,10%,-3%,0%
CC(NC(=O)/C(=C\c1ccco1)NC(=O)c1ccco1)C(=O)O (stereo not given),-2%,-2%,-6%,1%
CC1=NN(C(=O)c2ccc(Cl)cc2)C(O)(c2ccccc2)C1 (stereo not given),7%,-7%,4%,nt
COc1cccc(-c2nn(C)c3sc(C(=O)NCc4ccc(C)cc4)cc23)c1,4%,0%,-10%,20µM*!
N#Cc1nc(-c2ccco2)oc1NCc1ccco1,1%,0%,-16%,3.2µM*
O=C(c1cccc([N+](=O)[O-])c1)c1ccccn1,2%,-1%,-17%,1%
